The text below walks through data of the supplement of paper PMC3334620.

The full ranking holds about 33,000 sequences; the median of “E-score (-0.5 to 0.5)” is about -0.04, and the highest 2% start at about 0.36. Many of the other results were omitted from the sample, so the highest values are more common in it than they were.

This assay has as its target T1, Hmlalpha2 (UniProt P0CY09).
T1 sequence: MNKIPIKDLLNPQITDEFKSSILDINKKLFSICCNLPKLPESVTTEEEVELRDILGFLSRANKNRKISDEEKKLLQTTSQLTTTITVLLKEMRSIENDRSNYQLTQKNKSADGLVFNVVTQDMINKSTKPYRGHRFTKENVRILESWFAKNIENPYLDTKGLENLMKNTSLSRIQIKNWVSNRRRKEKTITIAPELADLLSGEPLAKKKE
Put plainly: PBM E-score (8-mer binding enrichment) (E-score (-0.5 to 0.5)); higher = stronger / more preferred TF binding. The settings on record: protein concentration: 200 nM; construct: GST-full length. The essentials: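 Using PURExpress in vitro transcription/translation, GST-tagged yeast transcription factors were made in full-length or DNA-binding-domain form. These were applied at about 100-200 nM to double-stranded universal all-10-mer Agilent arrays, and bound protein was detected with fluorescent anti-GST. Scans were normalised with masliner before the Universal PBM Analysis Suite assigned E-scores to ungapped eight-base words pooled with their reverse complements.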
With ACGTAGAG, the “PBM E-score” value is 0.224. As for CTAAAAAC, the figure is 0.0815; as for CAACACTA, 0.169. As for AACGTAAC, the “PBM E-score” value is 0.207. With CCTTTACC the figure was -0.204; with GAATACAA, 0.352.

ACATGGGC: the “PBM E-score” value was 0.342. With GAGGTTAC the figure was 0.0883; with GCACGTAA, 0.348; with TACACGTA, 0.428. With CAATACAA, the “PBM E-score” value was 0.256. With ATAATTAC the figure was 0.357; with AAACATCA, 0.278; with ATTACAAT, 0.385. As for CAATGTAC, the figure is 0.217; as for GATGTAGC, -0.0783. As for ACTCTGTA, the “PBM E-score” value was 0.204. With AAACGATG the figure was 0.0541. As for ATAACACC, the figure is 0.259; as for AACACAGC, 0.379; as for CTTTGTAA, 0.414.

For ACAACACC, the “PBM E-score” value is 0.182. As for GAGTAGAA, the figure is 0.147; as for CTTTTATA, 0.0262.

For ATGCCCTG, the “PBM E-score” value came out at -0.0289. As for AAATACGT, the figure is 0.246; as for ACATATGT, 0.369; as for AACATGGA, 0.346. With GAGCTATA the figure was -0.0673; with CACATAGG, 0.0614; with CGATGTTA, 0.353. As to GAAATGTA, the “PBM E-score” value came out at 0.0891. For the sequence AAGTTCCC, the “PBM E-score” value came out at -0.296. With ACACGCAG, the “PBM E-score” value is 0.313. As for GTGTAGAA, the “PBM E-score” value came out at 0.445.

With TTCACGAA, the “PBM E-score” value is 0.019.

For the sequence AACAACCG, the “PBM E-score” value is 0.156. In the case of GGAATACA, the “PBM E-score” value worked out at 0.431. Turning to AAGGCTTC, the “PBM E-score” value was -0.116. Regarding TATGTTCA, the “PBM E-score” value was 0.316.

As to ACGTTAAA, the “PBM E-score” value was 0.362. With ATTCTACG, the “PBM E-score” value was 0.157. With AGGAAAGG the figure was -0.238; with CCCCCCGG, -0.366. With GCTGTGTA the figure was 0.437; with GGGTAAAC, 0.0624. Turning to CTGAGGGC, the “PBM E-score” value was -0.3. With GTCAGTAA the figure was 0.133; with CCAAGCAG, -0.127; with ACACTGTA, 0.116. Turning to GTACATGA, the “PBM E-score” value was found to be 0.426. As for GGGCACTA, the figure is -0.105. With TAAGTCGA the figure was -0.0631. Consider ACTACTTG, for which the “PBM E-score” value is 0.154. Take ACACATGA: the “PBM E-score” value amounted to 0.304. With CAGGGCCG the figure was -0.121; with GATACACA, 0.214. As for GACGCGTA, the figure is 0.383. As for AACAGGTT, the figure is 0.11. Take CGGTGTTA: the “PBM E-score” value was found to be 0.253. On to ACTTTCGG, for which the “PBM E-score” value worked out at -0.0932. As for CCTAGCGC, the “PBM E-score” value came to -0.102.

CATCAAGC: the “PBM E-score” value was -0.116. With CACTACTA the figure was 0.00081; with CGTTAACG, 0.211. TCACACAA: the “PBM E-score” value is 0.23. GGATGGAA: the “PBM E-score” value was -0.175. As for CGTAATTA, the figure is 0.389; as for AAGGGCCT, -0.136; as for AAATGCTG, 0.229. Turning to GACTCTGC, the “PBM E-score” value was determined as -0.314. With CGCATGTC the figure was 0.274; with ACATGTCC, 0.351; with ATTGCCCC, -0.315. For the sequence CACGCGTA, the “PBM E-score” value is 0.277.

On to CCCCCGCG, for which the “PBM E-score” value worked out at -0.241.

Consider ACCGTAGT, for which the “PBM E-score” value came to -0.225. As for GTGTACAA, the figure is 0.439. Turning to CTTGAAAC, the “PBM E-score” value is -0.111. As for GCATAGCC, the figure is -0.0671; as for AATATACA, 0.34. As for ACAACACG, the “PBM E-score” value was found to be 0.417. With CGTGTTGA the figure was 0.446; with GGTGCTCA, -0.179; with CAGTAATG, 0.167. With TAACATCA the figure was 0.338.

With CGTAATAC, the “PBM E-score” value amounted to 0.378.

In the case of AAGGAGCT, the “PBM E-score” value came to -0.163. GTTGTACA: the “PBM E-score” value was determined as 0.424. As for ACACAGCC, the figure is 0.317; as for ACACGCCC, 0.371; as for GAGAATAC, 0.242. As for GACTCTGA, the figure is -0.12; as for AATGTAGA, 0.301; as for AGCATGTC, 0.267. As for GGAAACAC, the figure is 0.119.

Turning to CACTTACA, the “PBM E-score” value was 0.281. With ACACGTCG the figure was 0.302. As for GCTTCAAC, the figure is 0.0375; as for GGGGATAA, -0.178. Regarding ACATGTTA, the “PBM E-score” value is 0.461. With CTCATGGA the figure was -0.142.

On to CTGTAGAC, for which the “PBM E-score” value is 0.104.

AGTTACAC: the “PBM E-score” value worked out at 0.426. As for AACATGGG, the figure is 0.415. In the case of AAACACGA, the “PBM E-score” value was found to be 0.383.

In the case of ACGGTGTA, the “PBM E-score” value is 0.205. In the case of GGGTAATA, the “PBM E-score” value was 0.193. Take ATCTACGC: the “PBM E-score” value worked out at 0.368. As for ATAATACC, the figure is 0.0152.
